For orientation: inhibition means the change of the read-out against control, counted positive when it falls.

About 1,900 (0.58%) of roughly 330,000 compounds were called active. About 4% were inconclusive and are not listed. Cut-off read from the data, not from the text of the source: inconclusive = inhibition above about 70% without an active follow-up result; inactive = below that. These entries were drawn from the full list. Potency and affinity values are given separately.

Here are results for 92 compounds from PubChem BioAssay AID449762 (Southern Research Specialized Biocontainment Screening …, 2010).

A short description of the assay: M. tuberculosis growth inhibition, HTS (AID 449762).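 Note: bacterial growth assessed after seven days of incubation.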 To be noted: M. tuberculosis H37Rv growth inhibition, 7H9 media; at 25 µM; active compounds read high.
For the compound `COc1cc2oc(=O)ccc2cc1[C@H](O)[C@@H](O)C(C)(C)O`, the inhibition is -11.1% (inactive).
Regarding `COc1ccc(-c2c[n+]3c(n2-c2ccccc2)CCCCC3)cc1`, the inhibition was -4.08% (inactive).
Consider `COc1ccc(-c2c[n+](CC(=O)c3ccccc3)c3n2CCCCC3)cc1`, for which the inhibition was 1.09% (inactive).
With `CSc1nn(-c2ccc(C(=O)OC(C(=O)NC(N)=O)C(C)C)cc2)c(=S)s1` (configuration not stated), the inhibition is 50.6% (inactive).
Take `CC(C)NC(=O)NC(=O)COC(=O)c1ccc(OC(F)(F)F)cc1`: the inhibition was 14.2% (inactive).
In the case of `O=C(CN1CCN(S(=O)(=O)c2cccc(F)c2)CC1)NCC1(N2CCOCC2)CCCCC1`, the inhibition was 6.01% (inactive).
With `CC(C)(C)C(=O)Nc1cc(C(F)(F)F)ccc1-n1ccnc1` the figure was -0.21% (inactive); with `Fc1ccc(-n2c(Cn3nnc4ccccc43)n[nH]c2=S)cc1`, -5.75% (inactive); with `COc1ccccc1NC(=O)CSc1nnnn1C`, -4.82% (inactive).
With `COc1ccccc1NC(=O)c1ccc(NC(=O)CSc2nncn2C)cc1` the figure was 7.82% (inactive).
Consider `COc1ccccc1NS(=O)(=O)c1ccc2ccccc2c1`, for which the inhibition was 7.83% (inactive).
For `CC1CCc2sc(C(=O)NCc3ccccn3)cc2C1` (configuration not stated), the inhibition was 4.08% (inactive).
For the compound `O=C(Nc1cccc2ccccc12)c1ccc([N+](=O)[O-])cc1`, the inhibition is 5.16% (inactive).
Turning to `CCOC(=O)C1CCCCN1S(=O)(=O)c1cc2c(cc1C)NC(=O)CO2` (configuration not stated), the inhibition is -3.9% (inactive).
On to `CCN(C(=O)Cn1ccc(C(F)(F)F)n1)c1c(N)n(Cc2ccccc2)c(=O)[nH]c1=O`, for which the inhibition is -10% (inactive).
`O=C(COc1ccc([N+](=O)[O-])cc1)NNC(=S)NC(=O)c1ccc(Br)cc1`: the inhibition is 10.5% (inactive).
As for `Cc1ccc(S(=O)(=O)N(C)c2ccc(OCC(=O)OCc3c(C)noc3C)cc2)cc1`, the figure is 47.9% (inactive); as for `Cc1ccc(S(=O)(=O)N(C)c2ccc(OCC(=O)OCC(=O)N(CC#N)c3ccccc3)cc2)cc1`, 15.9% (inactive); as for `CN1CC=C(c2c[nH]c3ccccc23)CC1`, -13.7% (inactive).
As for `COc1ccc2[nH]cc(C3=CCNCC3)c2c1`, the inhibition was 67.9% (inactive).
Turning to `CCOc1cc(C2C3=C(CC(C)(C)CC3=O)N(CCCOC)C3=C2C(=O)CC(C)(C)C3)ccc1OC`, the inhibition was 1.22% (inactive).
For `CC(=O)Nc1ccc2c(c1)nc1n2CCOC1`, the inhibition is 8.99% (inactive).
Take `Cc1ccc(N(CC(=O)Nc2cc(Cl)ccc2Oc2ccccc2)S(C)(=O)=O)cc1C`: the inhibition was 13.8% (inactive).
With `Cc1nn(-c2ccccc2)c(N)c1N=Nc1ccc2ccccc2c1` the figure was 56.7% (inactive); with `Cc1nn(-c2ccccc2)c(N)c1N=Nc1ccccc1`, -2.88% (inactive); with `O=c1c2sccc2nc(SCc2ccc([N+](=O)[O-])cc2)n1Cc1ccccn1`, 4.82% (inactive).
With `O=C(CSc1nnnn1-c1ccc2c(c1)OCCO2)N1CCc2ccccc21` the figure was 5.18% (inactive); with `O=C(CCc1n[nH]c(=O)[nH]c1=O)N1CCOCC1`, -14.1% (inactive).
As for `CCCNC(=O)c1cccc(COc2ccccc2OC)c1`, the inhibition was 3.61% (inactive).
As for `Cc1nc2sccn2c(=O)c1S(=O)(=O)N1CCN(c2ccc(F)cc2)CC1`, the figure is 8.78% (inactive); as for `Cc1nc2ccccn2c(=O)c1CCN1CCC(C(=O)c2ccc(F)cc2)CC1`, -4.74% (inactive); as for `CCCNC(=S)N(Cc1cc2cc(C)ccc2n2nnnc12)CC(C)(C)CN(C)C`, 18.8% (inactive).
As for `CSCC[C@H](NC(=O)OC(C)(C)C)C(=O)NCC1CCC(C(=O)N[C@@H](Cc2ccccc2)C(=O)O)CC1` (some centres not stated), the figure is 2.33% (inactive).
Take `CNCCNC[C@H](Cc1cccc2ccccc12)NCCc1ccccc1`: the inhibition is -2.82% (inactive).
Consider `C=CCOc1ccccc1CNCCNC(=O)c1nonc1N`, for which the inhibition was -4.17% (inactive).
With `CCCCCOC(=O)Cn1c(SCC(=O)Nc2ccccc2)nc2c1c(=O)[nH]c(=O)n2C` the figure was -7.54% (inactive); with `O=C(c1cc([N+](=O)[O-])ccc1N1CCOCC1)N1CCN(S(=O)(=O)c2ccc(F)cc2)CC1`, -2.15% (inactive); with `C/C(=N/NC(=O)c1cc2ccccc2cc1O)c1ccco1`, 66.3% (inactive).
As for `C/C(=N\NC(=O)c1cc2ccccc2cc1O)c1cccs1`, the inhibition is -0.54% (inactive).
For `N#CCCN(C(=O)COC(=O)c1nc(Cl)ccc1Cl)c1ccccc1`, the inhibition is -6.38% (inactive).
For `C=CCn1c(C(C)NC(=O)c2cccs2)n[nH]c1=S` (configuration not stated), the inhibition was -3.28% (inactive).
Regarding `CCC(C)Oc1cc(-c2ccnc(Nc3cccc(Cl)c3)n2)ccn1` (configuration not stated), the inhibition is 63.7% (inactive).
On to `OCCCNc1nccc(-c2cc(Nc3cccc(Cl)c3)ncn2)n1`, for which the inhibition was 5.56% (inactive).
As for `Cc1ccc(-c2nnn(CC(=O)N(c3cccc(F)c3)C(C(=O)NC3CCCC3)c3ccncc3)n2)o1` (configuration not stated), the figure is 0.25% (inactive); as for `COCCCNC(=O)CSc1ccc(Cl)cc1`, -2.16% (inactive); as for `CCN(c1ccccc1)S(=O)(=O)c1ccc(OC)c(N=N/C(C(=O)Nc2ccccc2)=C(/C)O)c1`, 10.8% (inactive).
With `O=C(NCC(c1ccco1)N1CCOCC1)c1cccc([N+](=O)[O-])c1` (configuration not stated) the figure was 1.76% (inactive); with `CC(C)NCC(O)COC1CCC(C(C)(C)C)CC1` (configuration not stated), -7.84% (inactive).
Consider `CC[C@H](C)[C@@H](CN[C@H](CCCCNC)CNC)NCC1CCCC1`, for which the inhibition is 4.48% (inactive).
With `Cc1ccc(C2C3=C(CC(C)(C)CC3=O)OC3=C2C(=O)CC(C)(C)C3)cc1` the figure was -4.24% (inactive); with `Cc1onc(-c2ccccc2)c1C(=O)OCC(=O)N1CCC(C)CC1`, -0.29% (inactive).
As for `CSc1nnc(C)c(/C=C/NOCc2ccc(Cl)cc2)n1`, the inhibition is -4.59% (inactive).
With `CCc1ccc2c(c1)cc(CN(C(=S)Nc1ccc(Cl)cc1)C1CC1)c1nnnn12` the figure was -13.5% (inactive); with `Cc1ccccc1-n1cnc2cc(NCc3cccs3)ccc21`, 59.7% (inactive); with `Cn1cnc2cc(NCc3cccs3)ccc21`, 2.02% (inactive).
As for `CCn1c(SC(C)C(=O)N2CCOCC2)nc2sc(C)c(C)c2c1=O` (configuration not stated), the figure is -0.24% (inactive); as for `CCC(C)[C@H](NC(=O)C1CC(=O)N(c2ccc3c(c2)OCCO3)C1)C(=O)NC1CCCC1` (some centres not stated), -2.76% (inactive); as for `O=C(O)COc1ccc(NC(=O)c2ccc3c(c2)C(=O)N(C2CCCCC2)C3=O)cc1`, -5.81% (inactive).
With `CN(CCC#N)C(=O)COC(=O)c1ccc2c(c1)C(=O)N(C1CCCCC1)C2=O` the figure was 11.1% (inactive); with `CCC(=O)Nc1ccc2c(c1)C(=O)N(C1CCCCC1)C2=O`, 12.2% (inactive); with `COC(=O)c1ccc2c(c1)C(=O)N(C1CCCCC1)C2=O`, 48.9% (inactive).
With `Clc1cccc(C2CCN(Cc3nc(CC4CC4)no3)C2)c1` (configuration not stated), the inhibition is 16.3% (inactive).
As for `CCOC(=O)CSc1nnc(CNc2cccc(Cl)c2)n1-c1ccccc1`, the inhibition was -7.68% (inactive).
Regarding `COc1ccc(NCc2nnc(SCc3ccc(Cl)cc3)n2-c2ccccc2)cc1`, the inhibition was -5.4% (inactive).
With `Cc1ccccc1S(=O)(=O)Cc1ccc(C(=O)NCCCOC(C)C)o1` the figure was 2.68% (inactive); with `CN(CC(=O)Nc1ccccc1Cl)C(=O)COC(=O)c1ccc(=O)n(Cc2ccccc2)n1`, 0.91% (inactive).
With `Cc1sc2nc(CN(C(=O)NC3CCCCC3)C3CCCCC3)[nH]c(=O)c2c1C` the figure was 26.1% (inactive); with `CC(=O)N(Cc1nc2sc(C)c(C)c2c(=O)[nH]1)C1CCCC1`, -3.15% (inactive); with `O=C(Cc1ccc(F)cc1)N(c1ccccc1)C1C=CS(=O)(=O)C1` (configuration not stated), -6.47% (inactive).
As for `CCn1cc(C2C(C(=O)Nc3cc(C)ccn3)=C(C)NC3=C2C(=O)CC(C)(C)C3)c(C)n1` (configuration not stated), the inhibition is 1.96% (inactive).
As for `CCCCCCn1c(=O)c(C(=O)Nc2ncccc2O)c(O)c2ccccc21`, the figure is 13.4% (inactive); as for `CCCn1c(=O)c(C(=O)Nc2ncccc2C)c(O)c2ccccc21`, 18.3% (inactive); as for `CC1(C)CC(=O)C(N=Nc2cccc([N+](=O)[O-])c2)=C(O)C1`, 0.73% (inactive).
`CCN(N=Nc1cccc([N+](=O)[O-])c1)c1cccc([N+](=O)[O-])c1`: the inhibition is 4.11% (inactive).
For the compound `COc1ccc(CCN2C(=O)CSC2c2ccc(F)cc2)cc1` (configuration not stated), the inhibition is -7.99% (inactive).
As for `Cc1ccc(S(=O)(=O)N(C)c2ccc(C(=O)Nc3ccccn3)cc2)cc1`, the figure is 27.5% (inactive).
With `COc1ccc(-c2sc3ccc(N4CCOCC4)cc3c2-c2ccc(OC)c(F)c2)cc1` the figure was -0.65% (inactive).
Turning to `Cc1nc(SCc2nc3ccccc3[nH]2)c2oc3cc(Br)ccc3c2n1`, the inhibition is 0.43% (inactive).
As for `Cc1cc(NC(=O)Cn2ccsc2=N)c([N+](=O)[O-])cc1C`, the figure is -4.45% (inactive); as for `N=c1sccn1CC(=O)Nc1ccc(Cl)cc1[N+](=O)[O-]`, -3.88% (inactive); as for `CC(Oc1ccccc1)C(=O)N1CCC2(CC1)Oc1ccc(Cl)cc1C(=O)C21CC(c2ccccc2)=NO1` (configuration not stated), 23.6% (inactive).
With `CC(C)C(=O)N1CCC2(CC1)Oc1ccc(Cl)cc1C(=O)C21CC(c2cccnc2)=NO1` (configuration not stated) the figure was 1.87% (inactive); with `CN1/C(=C\C(=O)c2cccnc2)C(C)(C)c2ccccc21`, 14.2% (inactive); with `CN1/C(=C\C(=O)c2ccco2)C(C)(C)c2ccccc21`, 1.21% (inactive).
With `CCC(C)[C@H](NC(=O)Nc1ccc(S(N)(=O)=O)cc1)C(=O)OC` (some centres not stated) the figure was 1.32% (inactive); with `O=C(CCl)Nc1ccc(S(=O)(=O)NC2=NCCCCC2)cc1`, 47.6% (inactive); with `Cc1cc(NC(=O)/C=C/c2ccccc2)no1`, 11.4% (inactive).
For `COC(=O)c1cc(/C=C/c2ccccc2)[nH]n1`, the inhibition is 37.7% (inactive).
With `O=C(c1ccc(C(F)(F)F)cc1)N1CCC(=O)N(C(COCc2ccc(Cl)cc2)Cc2ccccc2)CC1` (configuration not stated) the figure was -0.74% (inactive); with `CCSc1nc2ccccc2n1CC(N)=O`, -10.4% (inactive); with `CC(C)(C(=O)O)c1ccc([C@H](O)CCCN2CCC(C(O)(c3ccccc3)c3ccccc3)CC2)cc1`, 6.89% (inactive).
As for `CC(C)(C(=O)O)c1ccc(C(O)CCCN2CCC(C(O)(c3ccccc3)c3ccccc3)CC2)cc1` (configuration not stated), the inhibition is 6.01% (inactive).
